The source made the active and inactive calls.
What was measured:
Albumin (Bos taurus) = Albumin (Bos taurus) (UniProt P02769); assay: bovine serum albumin binders on microarray, profiling panel, artefact control for SMM control protein annotation, biochemical, small-molecule microarray, Alexa647 label, 635/667 nm fluorescence (AID 1118); details: BSA-A647 binding, fluorescence 635 nm, higher = more signal;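 further: score merges 667 nm emission intensity and signal-to-noise per printed compound spot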
Albumin (Bos taurus), sequence (P02769 whole entry, looked up): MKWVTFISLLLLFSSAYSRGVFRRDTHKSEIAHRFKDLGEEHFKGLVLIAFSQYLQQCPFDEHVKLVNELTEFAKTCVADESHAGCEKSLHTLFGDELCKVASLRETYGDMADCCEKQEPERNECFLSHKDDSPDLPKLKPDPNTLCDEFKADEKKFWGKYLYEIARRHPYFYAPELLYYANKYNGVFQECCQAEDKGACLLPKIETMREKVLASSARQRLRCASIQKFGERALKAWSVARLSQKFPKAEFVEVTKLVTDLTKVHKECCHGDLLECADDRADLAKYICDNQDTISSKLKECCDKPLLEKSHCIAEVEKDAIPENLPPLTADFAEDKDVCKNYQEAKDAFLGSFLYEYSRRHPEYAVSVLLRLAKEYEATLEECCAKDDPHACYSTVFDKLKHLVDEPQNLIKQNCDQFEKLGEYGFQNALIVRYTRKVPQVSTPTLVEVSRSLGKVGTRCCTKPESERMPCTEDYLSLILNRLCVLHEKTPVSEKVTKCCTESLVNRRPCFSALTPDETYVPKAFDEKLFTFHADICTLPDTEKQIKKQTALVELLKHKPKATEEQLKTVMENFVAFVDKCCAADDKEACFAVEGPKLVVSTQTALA

[1] = small-molecule microarray binders of probe aXIP, primary screen, biochemical, NeuroSMM set, 635/667 nm fluorescence (AID 1119); details: higher = more signal, called active from +8 up or from −8 down;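 further: probe is the protein aXip251-270 applied at 1 µg/mL to compound-printed slides; binding of probe to printed compounds measured as 667 nm fluorescence plus signal to noise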
[2] = small-molecule binders of probe aNOTCH3, primary screen, biochemical, small-molecule microarray, 635/667 nm fluorescence (AID 1120); details: higher = more signal;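 further: probe is a biotin-tagged antibody raised against NOTCH3 rather than NOTCH3 protein; score merges spot fluorescence near 667 nm with spot signal to noise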
[3] = small-molecule binders of probe aNOTCH2, primary screen, biochemical, small-molecule microarray, 635/667 nm fluorescence (AID 1121); details: higher = more signal;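 further: score merges feature fluorescence read at 667 nm with its signal to noise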
[4] = target: Carbonic anhydrase 2 (Homo sapiens) (UniProt P00918); assay: CAII small-molecule binders, profiling panel, biochemical, small-molecule microarray, Alexa647-labelled CAII (AID 1122); details: CAII-A647 binding fluorescence, higher = more signal
[5] = COS7 lysate on small-molecule microarray, probe aHis, 635 nm (AID 1123); details: COS7 cell lysate, fluorescence, higher = more signal;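 further: z-score combines 667nm fluorescence intensity with signal-to-noise per printed compound spot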
[6] = compound binding in COS7 lysate, probe aLAP1, primary screen, cell lysate, small-molecule microarray (AID 1124); details: probe aLAP1, fluorescence, higher = more signal;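 further: lysate comes from COS7 cells expressing LAP1 and is applied at 0.3 µg/mL; score merges spot fluorescence near 667 nm with signal-to-noise over triplicate slides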
Sam68 (KHDRBS1) = assay: Sam68 small-molecule binders, primary screen, biochemical, small-molecule microarray, 635 nm fluorescence (AID 1125); details: small-molecule microarray binding, higher = more signal;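 further: score merges 667 nm channel intensity with signal to noise over triplicate slides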
[7] = test system: Chordin-like protein 2 (CHRDL2); assay: CHRDL2 small-molecule binders, primary screen, biochemical, small-molecule microarray, 635 nm fluorescence (AID 1126); details: small-molecule microarray binding, fluorescence 635 nm; higher = more signal;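 further: printed compound slides probed with Chrdl2 protein at 4 µg/mL for 1 h at 4 C; score merges 667 nm emission intensity with signal to noise over three replicate slides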
[8] = target: Concanavalin-A (Canavalia ensiformis) (UniProt P02866); assay: ConA small-molecule binders, primary screen, artefact control for SMM control protein annotation, biochemical, small-molecule microarray, Alexa647 label, 635 nm (AID 1127); details: ConA-A647 binding fluorescence, higher = more signal;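 further: z combines 667 nm emission intensity with signal-to-noise across three replicate slides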
Concanavalin-A (Canavalia ensiformis), sequence (P02866 whole entry, looked up): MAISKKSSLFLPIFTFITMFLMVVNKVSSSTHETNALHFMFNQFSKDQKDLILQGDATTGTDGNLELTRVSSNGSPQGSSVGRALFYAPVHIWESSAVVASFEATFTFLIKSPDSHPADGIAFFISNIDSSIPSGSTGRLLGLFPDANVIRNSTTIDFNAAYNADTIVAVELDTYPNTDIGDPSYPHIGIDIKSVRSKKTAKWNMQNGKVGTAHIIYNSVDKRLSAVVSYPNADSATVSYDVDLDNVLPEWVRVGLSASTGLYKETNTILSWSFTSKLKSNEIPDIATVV

Structure (SMILES) | composite z-score (Albumin (Bos taurus)) | composite Z-score [1] | composite z-score [2] | composite z-score [3] | composite z-score [4] | composite z-score [5] | composite z-score [6] | composite z-score (Sam68 (KHDRBS1)) | composite z-score [7] | composite z-score [8]
[N-]=[N+]=NCc1ccccc1[C@@H]1OC(c2ccc(OCCCO)cc2)=N[C@]1(CCS(=O)(=O)c1ccccc1)C(=O)N1CCOCC1 | 0.923 | -0.244 (inactive) | 0.391 | 0.104 | 0.513 | 2.62 | 0.254 | 1.3 | -0.213 | 1.19
CC[C@@H]1C=C(C(=O)O)[C@H](c2ccc(C)cc2)N1S(=O)(=O)c1ccc(C)cc1 | 0.74 | 0.827 (inactive) | 0.0876 | -0.101 | 0.759 | 0.969 | 0.0014 | 1.19 | -0.697 | 0.759
COc1ccc([C@H]2OC[C@@H]3CCC(=O)N32)cc1 | 0.626 | 1.42 (inactive) | 0.0948 | -0.161 | 0.286 | -0.215 | 0.552 | 0.382 | 0.504 | 0.3
COc1cc(CO)cc(I)c1O[C@H]1C=C(C(=O)NCCO)C[C@@H](N(C(=O)c2cc3ccccc3oc2=O)C2CCCCCC2)[C@@H]1O | 0.179 | -0.161 (inactive) | 0.0084 | -0.0282 | -0.177 | -0.149 | 0.0826 | 0.0348 | 0.13 | 0.66
C=CCN(Cc1ccccc1)C(=O)C(c1cccs1)N(C(=O)/C=C\C(=O)O)c1ccc(CCOCCO)cc1 (stereo not given) | 0.955 | 0.0165 (inactive) | -0.416 | -0.135 | 0.864 | -0.691 | -0.679 | -1.33 | -2.25 | -0.931
Cc1ccc(S[C@]2(C(=O)O)CC(=O)N(Cc3ccccc3C(F)(F)F)[C@@H]2c2ccc(CO)cc2I)cc1 | 0.426 | 0.286 (inactive) | -0.0716 | 0.0477 | 0.502 | 1.74 | 1.51 | 0.406 | -0.673 | -0.0929
O=C(O)[C@@]1(CCS(=O)(=O)c2ccccc2)N=C(c2ccc(OCCCO)cc2)O[C@H]1c1ccccc1 | 0.978 | -0.83 (inactive) | 0.156 | -0.0331 | 0.864 | 2.21 | -0.334 | 1.2 | -0.765 | 0.766
CO[C@H]1O[C@H](CO)[C@@H](OC(=O)Nc2ccc(Oc3ccccc3)cc2)[C@H](OC(=O)Nc2ccc3c(c2)OCO3)[C@@H]1OC(=O)Nc1ccc2c(c1)OCO2 | 0.277 | 1.29 (inactive) | 0.327 | 0.0248 | 0.333 | 2.02 | 0.869 | 1.3 | 0.335 | 1.18
Cc1ccc(S[C@]2(C(=O)NCC(C)C)CC(=O)N(Cc3cc(C(F)(F)F)cc(C(F)(F)F)c3)[C@@H]2c2ccc(CO)cc2)cc1 | 0.539 | -0.0662 (inactive) | -0.123 | 0.0362 | 0.78 | 0.586 | 1.56 | -0.309 | -0.256 | -0.512
COc1ccc(-c2cc3c(c(Cc4ccccc4)n2)[Si](C(C)C)(C(C)C)OC3)cn1 | -0.832 | 0.168 (inactive) | 0.0596 | -0.155 | -0.272 | -0.0385 | -0.124 | -0.0817 | 0.21 | -0.739
O=C1OCCC=C[C@H]2OC34C=CCN(CCN5CCOCC5)C(=O)[C@H]3N(CCCCCO)C(=O)[C@@H]4C12 (stereo not given in full) | 0.953 | -0.88 (inactive) | -0.152 | -0.203 | 0.848 | 2.4 | 1.48 | 0.913 | 0.355 | 0.935
O=C1N(CCS(=O)(=O)c2ccccc2)c2ccccc2[C@@H]2OC(c3ccc(OCCCO)cc3)=N[C@]12Cc1ccccc1 | 0.484 | -0.209 (inactive) | 0.126 | -0.0244 | 0.391 | 0.898 | 0.474 | 1.3 | 0.837 | 1.12
C#CCOc1ccc(C[C@@H](C(=O)OC)N(CC#C)[C@@H](/C=C/C2CC2)[C@H](O)Cc2ccccc2)cc1 | -0.485 | -0.423 (inactive) | -0.19 | -0.208 | 0.0591 | -0.148 | 0.286 | -0.51 | 0.212 | -0.557
COc1ccc(C(=O)Nc2ccc(CN3C(=O)[C@]4(O[C@H](CC(=O)N5CCC[C@H]5CO)[C@@H]([Si](C)(C)c5ccc(OC)cc5)[C@@H]4C)c4ccccc43)cc2)cc1 | -0.398 | 0.0524 (inactive) | 0.218 | -0.0681 | 0.298 | 1.72 | 0.394 | 1.29 | 0.666 | 0.884

Reference: PubChem BioAssay
